Common to all, as to experiment: yeast three-hybrid, YBZ-1, SC-Leu-His + 0.5 mM 3-AT, 4 days
Common to all, as to settings: tags: N-Gal4 AD-HA kept; label: inside an RPR1-promoter hybrid RNA with tandem MS2 sites; ssRNA

In assay [1] the target is PUM1 PUF domain R5-RHN (Homo sapiens, UniProt Q14671 828-1176, C1007R;R1008H;Q1011N). The procedure, abridged: (§1)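 The interaction score is the logarithmic change in variant frequency from input to selection. It uses log2, with a pseudocount of 1 for absent variants, and frequencies came from PCR-amplified, Illumina-sequenced repeat regions. The libraries were Pumilio-1 PUF domains randomized at the three base-contacting residues per repeat, co-expressed with matching RNA elements in strain YBZ-1 (LexA–MS2 coat fusion, HIS3 reporter). Plating lasted four days on SC-Leu (input) or SC-Leu-His + 0.5 mM 3-AT (selection).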

The target in assay [2] is PUM1 PUF domain R7-TIV (Homo sapiens, UniProt Q14671 828-1176, S1079T;N1080I;E1083V). The procedure, abridged: as §1
The target in assay [3] is T1, PUM1 PUF domain R6-QRS (Homo sapiens, UniProt Q14671 828-1176, N1043Q;Y1044R;Q1047S).
T1 sequence: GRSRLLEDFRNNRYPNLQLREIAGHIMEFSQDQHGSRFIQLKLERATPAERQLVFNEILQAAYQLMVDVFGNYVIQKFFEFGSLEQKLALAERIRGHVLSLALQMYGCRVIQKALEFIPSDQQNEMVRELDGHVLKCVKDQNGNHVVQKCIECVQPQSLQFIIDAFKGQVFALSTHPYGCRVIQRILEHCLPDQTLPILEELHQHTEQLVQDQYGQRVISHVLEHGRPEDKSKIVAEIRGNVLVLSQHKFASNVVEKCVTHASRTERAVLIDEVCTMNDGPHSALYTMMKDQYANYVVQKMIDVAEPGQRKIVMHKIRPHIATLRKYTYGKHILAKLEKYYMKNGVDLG
The procedure, abridged: as §1

Assay [4] deals with PUM1 PUF domain R4-WSG (Homo sapiens, UniProt Q14671 828-1176, N971W;H972S;Q975G). The gist of the method:
as §1

The target in assay [5] is PUM1 PUF domain R3-IFT (Homo sapiens, UniProt Q14671 828-1176, C935I;R936F;Q939T). The procedure, abridged:
as §1

The target of assay [6] is PUM1 PUF domain R5-KYS (Homo sapiens, UniProt Q14671 828-1176, C1007K;R1008Y;Q1011S). The procedure, abridged:
as §1

Assay [7] concerns the target PUM1 PUF domain R8-EWK (Homo sapiens, UniProt Q14671 828-1176, N1122E;Y1123W;Q1126K). The procedure, abridged: as §1
Assay [8] concerns the target PUM1 PUF domain R5-RRD (Homo sapiens, UniProt Q14671 828-1176, C1007R;Q1011D). The procedure, abridged: as §1
In assay [9] the target is PUM1 PUF domain R3-RCS (Homo sapiens, UniProt Q14671 828-1176, C935R;R936C;Q939S). The gist of the method:
as §1

Assay [10] deals with PUM1 PUF domain R1-QTR (Homo sapiens, UniProt Q14671 828-1176, S863Q;R864T;Q867R). The gist of the method: as §1

The values that follow come from article PMC8384837, “Expanding the binding specificity for RNA recognition by a PUF domain”.

For the sequence “GGCUAGAACUAGUGGAUCCCCCGGCGCCCGGCGGCUCGAGCCCGGGUAAGUGUGAAUAGUCUGCAUGCCGCCGGGCGCCAUGCCUGCAGGUCGACUCUAGAAAACAUG”, in assay [1], the binding signal is 4.79 log2 enrichment (interaction score). For the sequence “GGCUAGAACUAGUGGAUCCCCCGGCGCCCGGCGGCUCGAGCCCGGGUAAGUUUAAAUAGUCUGCAUGCCGCCGGGCGCCAUGCCUGCAGGUCGACUCUAGAAAACAUG”, in assay [2], the binding signal was 2.5 log2 enrichment (interaction score).

“GGCUAGAACUAGUGGAUCCCCCGGCGCCCGGCGGCUCGAGCCCGGGUAAGUGUAAAUAGUCUGCAUGCCGCCGGGCGCCAUGCCUGCAGGUCGACUCUAGAAAACAUG”: the binding signal in assay [3] was 4.63 log2 enrichment (interaction score); in [4], 1.85 log2 enrichment (interaction score); in assay [5], 4.66 log2 enrichment (interaction score); in assay [6] it was 2.35 log2 enrichment (interaction score); in assay [7], 3.5 log2 enrichment (interaction score); in [8] it was 2.72 log2 enrichment (interaction score). “GGCUAGAACUAGUGGAUCCCCCGGCGCCCGGCGGCUCGAGCCCGGGUAAGUGUACAUAGUCUGCAUGCCGCCGGGCGCCAUGCCUGCAGGUCGACUCUAGAAAACAUG”: the binding signal in assay [4] was 2.7 log2 enrichment (interaction score). For “GGCUAGAACUAGUGGAUCCCCCGGCGCCCGGCGGCUCGAGCCCGGGUAAGUGUAAGUAGUCUGCAUGCCGCCGGGCGCCAUGCCUGCAGGUCGACUCUAGAAAACAUG”, the binding signal in assay [9] was 4.81 log2 enrichment (interaction score). Take “GGCUAGAACUAGUGGAUCCCCCGGCGCCCGGCGGCUCGAGCCCGGGUAAGUGUUAAUAGUCUGCAUGCCGCCGGGCGCCAUGCCUGCAGGUCGACUCUAGAAAACAUG”: the binding signal in assay [8] was 5.74 log2 enrichment (interaction score). Turning to “GGCUAGAACUAGUGGAUCCCCCGGCGCCCGGCGGCUCGAGCCCGGGUAAGUGUCAAUAGUCUGCAUGCCGCCGGGCGCCAUGCCUGCAGGUCGACUCUAGAAAACAUG”, the binding signal in assay [6] is 3.71 log2 enrichment (interaction score); in [8], 5.76 log2 enrichment (interaction score). With “GGCUAGAACUAGUGGAUCCCCCGGCGCCCGGCGGCUCGAGCCCGGGUAAGUGUAUAUAGUCUGCAUGCCGCCGGGCGCCAUGCCUGCAGGUCGACUCUAGAAAACAUG”, the binding signal in assay [4] was 3.48 log2 enrichment (interaction score). For “GGCUAGAACUAGUGGAUCCCCCGGCGCCCGGCGGCUCGAGCCCGGGUAAGUGUAAAUCGUCUGCAUGCCGCCGGGCGCCAUGCCUGCAGGUCGACUCUAGAAAACAUG”, the binding signal in assay [10] was 2.41 log2 enrichment (interaction score).
